Test results from PubChem BioAssay.
Where “and” joins values, the source holds several entries; their conditions need not be identical. Equal values may be shown once. Records with an inconclusive call do not appear. Calls of active or inactive are those of the source. Unless noted, the limit is not given here; nearly all actives have AC50 up to about 26 µM.

Assays:
[1] = growth inhibition of DIPG glioma cells, dose response, cell-based, SU-DIPG-XVII, MIPE5.0, CellTiter-Glo, qHTS (AID 1347060); conditions: SU-DIPG-XVII viability, CellTiter-Glo ATP luminescence;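 as to AC50: cells exposed to compound for 48 hours before viability readout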
[2] = growth inhibition of DIPG glioma cells, dose response, cell-based, SU-DIPG-XIII, MIPE5.0, CellTiter-Glo, qHTS (AID 1347064; cut-off not given, nearly all actives have AC50 up to about 23 µM;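 as to AC50: cells exposed to compound for 48 hours before the viability read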); conditions: SU-DIPG-XIII viability, CellTiter-Glo ATP luminescence
[3] = viability loss in pontine glioma line – cell-based, SU-DIPG-XXV, MIPE5.0, CellTiter-Glo, qHTS, dose response (AID 1347065); conditions: CellTiter-Glo ATP luminescence;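 also: cells exposed to compound for 48 hours before ATP readout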
[4] = JHH-DIPG-1 glioma cell viability, MIPE5.0 library, CellTiter-Glo luminescence, qHTS (AID 1347067); conditions: JHH-DIPG-1 glioma viability, CellTiter-Glo ATP luminescence;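 also: cells exposed to compound for 48 hours before readout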
[5] = SU-DIPG-XXV glioma cell viability, MIPE5.0 library, qHTS (AID 1347068; cut-off not given, nearly all actives have IC50 up to about 30 µM;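 as to IC50: cells exposed to compound for 48 hours before viability readout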)

Compound	AC50 [1]	AC50 [2]	AC50 [3]	AC50 [4]	outcome [5]	outcome [1]	outcome [2]	outcome [3]	outcome [4]	IC50 [5]
NC(=O)c1ccc2nc(-c3ccc(C4(N)CCC4)cc3)c(-c3ccccc3)n2n1	13.2 µM (active)	6.61 µM (active)	7.42 µM (active)	7.42 µM (active)	inactive					
O=C(O)CNC(=O)c1nc(Cl)c2ccccc2c1O					inactive	inactive	inactive	inactive	inactive	
Cc1cc2cc(Oc3ccnc(Nc4cccc(CS(=O)(=O)NCCN(C)C)c4)n3)ccc2[nH]1	4.68 µM (active)	8.33 µM (active)	5.9 µM (active)	20.9 µM (active)						18.6 µM (active)
O=C(O)CC(C(=O)O)n1c(O)c(C2=c3cc(Br)ccc3=NC2=O)sc1=S (stereo not given)					inactive	inactive	inactive	inactive	inactive	
CNC(=O)c1ccccc1Nc1nc(Nc2ccc3c(c2OC)CCC[C@@H](N2CCN(CCO)CC2)C3)ncc1Cl	2.35 µM (active)	1.48 µM (active)	0.833 µM (active)	5.9 µM (active)						11.8 µM (active)
CCC(=O)N1CCOc2c(cc(-c3cc(OC)cc(OC)c3)cc2C(=O)N[C@H]2CCCN(C)C2)C1					inactive	inactive	inactive	inactive	inactive	
OC1CCC([C@H](O)C[C@H]2c3c(F)cccc3-c3cncn32)CC1 (stereo not given in full)					inactive	inactive	inactive	inactive	inactive	
CN1CCN(c2ccc(C(=O)Nc3n[nH]c4ccc(Cc5cc(F)cc(F)c5)cc34)c(NC3CCOCC3)c2)CC1	2.09 µM (active)	4.17 µM (active)	2.35 µM (active)	3.32 µM (active)						5.25 µM (active)
Cc1cnc(Nc2ccc(F)cc2Cl)nc1-c1c[nH]c(C(=O)NC(CO)c2cccc(Cl)c2)c1 (stereo not given)	3.32 µM (active)	5.9 µM (active)	2.09 µM (active)	2.63 µM (active)						10.5 µM (active)
O=C(Nc1cnn2ccc(N3CCC[C@@H]3c3cc(F)ccc3F)nc12)N1CC[C@H](O)C1					inactive	inactive	inactive	inactive	inactive	
O=C(O)CNC(=O)c1ncc(-c2cccc(Cl)c2)cc1O					inactive	inactive	inactive	inactive	inactive	
CCCCNc1ncc2c(-c3ccc(F)cc3)nn(CC3CCC(N)CC3)c2n1 (stereo not given)	8.11 µM (active)	8.11 µM (active)	5.12 µM (active)	8.11 µM (active)						7.23 µM (active)
CCN(C(=O)c1ccccc1OC)c1cc2c(cc1N1CCNC[C@H]1C)n(C)c(=O)n2C					inactive	inactive	inactive	inactive	inactive	
C[C@H]1CN(C[C@H](Cc2ccccc2)C(=O)NCC(=O)O)CC[C@@]1(C)c1cccc(O)c1					inactive	inactive	inactive	inactive	inactive	
C=CC(=O)Nc1cc(N2CCN(CC)CC2)ccc1Nc1cc(N(C)C(=O)Nc2c(Cl)c(OC)cc(OC)c2Cl)ncn1	14.8 µM (active)	14.8 µM (active)	18.6 µM (active)	20.9 µM (active)	inactive					
CC(C)(O)C1CCC(Nc2ccc3ncc(-c4cccc(C(F)(F)F)c4)n3n2)CC1 (stereo not given)	7.42 µM (active)	18.6 µM (active)	13.2 µM (active)	10.5 µM (active)						8.33 µM (active)

Compound	AC50 [1]	AC50 [2]	AC50 [3]	AC50 [4]	outcome [5]	outcome [1]	outcome [2]	outcome [3]	outcome [4]	IC50 [5]
CCCCNc1ncc2c(-c3ccc(CN4CCN(C)CC4)cc3)cn(C3CCC(O)CC3)c2n1 (stereo not given)	1.48 µM (active) and 1.32 µM (active)	2.35 µM (active) and 1.86 µM (active)	742 nM (active) and 934 nM (active)	3.32 µM (active) and 2.95 µM (active)						3.32 µM (active)
CO[C@@H]1COCC[C@@H]1N[C@@H]1CC[C@@](C(=O)N2CCc3ncc(C(F)(F)F)cc3C2)(C(C)C)C1					inactive	inactive	inactive	inactive	inactive	
CCN1CCN(Cc2ccc(NC(=O)Nc3ccc(Oc4cc(NC)ncn4)cc3)cc2C(F)(F)F)CC1	7.42 µM (active)	3.32 µM (active)	10.5 µM (active)	3.72 µM (active)						7.42 µM (active)
COc1ccc(S(=O)(=O)Nc2cc(-c3csc(C#N)c3)ccc2C)cc1	0.0742 µM (active)	0.166 µM (active)	0.148 µM (active)	0.0934 µM (active)						0.263 µM (active)
CN(C)Cc1ccc(S(=O)(=O)n2ccc(/C=C/C(=O)NO)c2)cc1	9.34 µM (active)	5.9 µM (active)	6.61 µM (active)	9.34 µM (active)						7.42 µM (active)
COC[C@@H](c1ccc(C(F)(F)F)cc1)N1CCN(C2(C)CCN(C(=O)c3c(C)ncnc3C)CC2)C[C@@H]1C					inactive	inactive	inactive	inactive	inactive	
Clc1cccc(-c2ccc(-c3nnc(CCCc4ccc5cccnc5n4)o3)cc2)c1					inactive	inactive	inactive	inactive	inactive	
Fc1cccc(-n2cnc3c(NCc4nc5c(F)c(F)ccc5[nH]4)nc(N4CCOCC4)nc32)c1	0.166 µM (active)	0.295 µM (active)	0.332 µM (active)	0.209 µM (active)						0.525 µM (active)
CC(C)c1c(-c2ccccc2)nc2c(C#N)c[nH]n2c1=O					inactive	inactive	inactive	inactive	inactive	
Nc1ncnc(Nc2ccc(OCc3ccccc3)c(Cl)c2)c1/C=N/OCCN1CCOCC1	23.5 µM (active)	16.6 µM (active)	16.6 µM (active)	18.6 µM (active)						14.8 µM (active)
C=C1C[C@H]2C=Nc3cc(OCCCOc4cc5c(cc4OC)C(=O)N4CC(=C)C[C@H]4C=N5)c(OC)cc3C(=O)N2C1	0.00186 µM (active)	0.0209 µM (active)	0.0166 µM (active)	0.00372 µM (active)						0.0742 µM (active)
COc1cc(N2CCC(N3CCN(C)CC3)CC2)ccc1Nc1ncc(Cl)c(Nc2ccccc2P(C)(C)=O)n1	0.105 µM (active)	0.332 µM (active)	0.186 µM (active)	1.18 µM (active)						1.05 µM (active)
C[C@@H]1CC(=O)Nc2cccc(-c3cnn(C(C)(C)C)c3)c2N1					inactive	inactive	inactive	inactive	inactive	
COc1ccc2cc(OCC3(C(=O)O)CN(C(=O)c4ccc(F)cc4)C3)ccc2c1					inactive	inactive	inactive	inactive	inactive	
CCc1cc(C(N)=O)ccc1-n1nc(C(C)C)c2c(-n3cnc(-c4cnn(C)c4)c3)ccnc21	1.86 µM (active)	3.72 µM (active)	1.86 µM (active)	3.32 µM (active)						3.32 µM (active)
Cc1ccc(S(=O)(=O)Nc2cc(-c3ccc(C#N)s3)ccc2C)cc1	0.0468 µM (active)	0.0525 µM (active)	0.0332 µM (active)	0.059 µM (active)						0.0661 µM (active)
